Sampled rows, rich in hits. Any-hit rate of the full collection: about 4.1%.
DAX1 inh-1 – inhibitors of human orphan nuclear receptor DAX1 (NR0B1); P51843; HEK293 Gal4-DAX1 luciferase reporter, luminescence; inhibition, % at 6.75 µM; actives 0.99% (n = 340,000);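 active means inhibition above the mean over all tested compounds plus 3 SD, cut at about 4.2% in these data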;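 further: 0% = DAX1-transfected cells with DMSO and 100% = empty-vector control cells with DMSO; inhibition shows as a rise in luminescence from relieved DAX1 repression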
ssDAF-12 act – S. stercoralis DAF-12 activation, primary screen; HEK293 ssDAF-12/GRIP1 lit1-tk-luc reporter, luminescence; % of 3 µM dafachronic acid response; activation, % at 6.8 µM; actives 1% (n = 370,000);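 active means activation above the mean over all tested compounds plus 3 SD, cut at about 0.9% in these data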;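 further: 0% = DMSO-only wells and 100% = 3 µM delta7-dafachronic acid wells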
DAX1 inh-2 – blocks DAX1 repression of SF-1 activated StAR promoter. HEK293T StAR-luciferase reporter, SF-1/DAX-1 repression relief. inhibition, % at 6.8 µM. actives 1.1% (n = 370,000);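 active means inhibition above the mean over all tested compounds plus 3 SD, cut at about 3.6% in these data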;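 further: 0% = DAX-1 cells with DMSO and 100% = cells lacking DAX-1 with DMSO; higher inhibition means more luminescence from relief of DAX-1 repression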
hcDAF12 agonist – activators of H. contortus DAF-12 nuclear receptor; HEK293 hcDAF-12 lit1-tk-luc reporter, luminescence; 0% DMSO, 100% Δ7-dafachronic acid; activation, % at 6.8 µM; actives 1.4% (n = 370,000); AID 652067;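 active means activation above the mean of all tested compounds plus 3 SD, cut at about 5.5% in these data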;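 further: 100% = response to 3 µM Δ7-dafachronic acid high control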
hgDAF12 agonist – agonists of H. glycines DAF-12 nuclear receptor | AID 687014 | HEK293 GAL4-hgDAF12 UAS-luciferase reporter, agonist luminescence; normalized to butyrate control | activation, % at 6.8 µM | actives 1.8% (n = 370,000);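 active means activation above a cutoff set at the mean of all screened compounds plus 3 SD, cut at about 10% in these data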;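 further: 0% = DMSO wells and 100% = sodium butyrate wells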
hgDAF12 conf – hgDAF-12 agonism, confirmation assay | shares compounds with hgDAF12 agonist | HEK293 GAL4-hgDAF12 luciferase reporter, agonist mode; percent of butyrate response | actives 80% (n = 3,300) | activation, % at 6.8 µM;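 active means mean activation over triplicate wells above the hit cutoff derived from the earlier primary screen, cut at about 11% in these data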;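 further: 0% = DMSO low control and 100% = 2 mM sodium butyrate high control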
LXRb DAF12 ctr – activates human LXR-beta, counter-screen for DAF-12 agonists; shares compounds with hgDAF12 agonist; HEK293 Gal4-LXR luciferase reporter, 24 h; activation, % at 6.8 µM; 3,300 tested, under 10 active; AID 743051;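 active means mean activation of the triplicate above a set limit carried over from the primary screen, none filed active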
Target sequence (P55055 whole entry, looked up, the tested form may be a part): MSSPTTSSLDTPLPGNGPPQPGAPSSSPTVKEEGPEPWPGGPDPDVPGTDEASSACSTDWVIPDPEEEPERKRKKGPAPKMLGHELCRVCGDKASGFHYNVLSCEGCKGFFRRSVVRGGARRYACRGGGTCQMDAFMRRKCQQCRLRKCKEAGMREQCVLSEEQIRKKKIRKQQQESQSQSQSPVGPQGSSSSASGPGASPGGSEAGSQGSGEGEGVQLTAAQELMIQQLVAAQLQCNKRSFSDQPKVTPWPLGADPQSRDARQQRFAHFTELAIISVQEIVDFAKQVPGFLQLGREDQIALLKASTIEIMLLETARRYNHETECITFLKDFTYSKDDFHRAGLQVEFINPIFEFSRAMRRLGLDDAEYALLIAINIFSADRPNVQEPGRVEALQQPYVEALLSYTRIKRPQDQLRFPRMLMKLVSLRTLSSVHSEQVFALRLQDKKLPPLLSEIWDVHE
The depositor's hits bear a star; . = no result given.

SMILES | DAX1 inh-1 | ssDAF-12 act | DAX1 inh-2 | hcDAF12 agonist | hgDAF12 agonist | hgDAF12 conf | LXRb DAF12 ctr
O=S1(=O)c2ccccc2-c2c(nnn2Cc2ccccc2)CN1C1CC1 | . | -1 | 0 | 2 | -2 | . | .
COCCC1CCCCN1C(=O)c1ccc2nc(Cc3ccccc3F)oc2c1 (stereo not drawn) | 1 | 0 | 3.9* | 5.6* | 14* | 12* | 1
CCCC1CCC2(CCCN2CCOC(=S)Nc2ccccc2)CC1 (stereo not drawn) | . | -2 | . | -3 | 2 | . | .
O=C(Nc1ccc2nc3ccccc3nc2c1)c1ccccc1 | 1 | 1 | 3 | 4 | 16* | 14* | 1
COc1ccc(NC(=O)Nc2ccc(F)c(Cl)c2)cc1 | 0 | -1 | 1 | 2 | 17* | 10 | 0
C=CCN1C(=O)[C@@H](CC(=O)NCc2cccc(C(F)(F)F)c2)[C@]2(C(=O)OC)CCCCC=C12 | . | -1 | 0 | -3 | 0 | . | .
O=C(NCc1cccs1)c1cc(-c2cccs2)on1 | 1 | -1 | 1 | 2 | 15* | 15* | 0
CCc1ccc(-c2csc(NC(=O)Oc3ccccc3)n2)cc1 | 1 | 0 | 3 | 1 | 15* | 6 | 0
COC(=O)Nc1nnc(/C=C/c2ccc(OC)cc2)s1 | 2 | 0 | 1 | 3 | 8 | . | .
CC(C)(C)c1cc(NC(=O)Nc2ccccc2)no1 | 3 | 0 | 2 | 5 | 23* | 19* | 1
CC1=C(C(=O)N(C(C)C)C(C)C)CC(CC(=O)NCc2ccco2)C(=O)N1CCCN1CCCC1=O (stereo not drawn) | . | -1 | 0 | -1 | -1 | . | .
CCCCSc1nc2c(cnn2-c2ccccc2)c(=O)n1N | 1 | -1 | 3 | 3 | 19* | 14* | 1
Cc1ccccc1-c1cnn(-c2cccc([N+](=O)[O-])c2)c1N | 0 | -1 | 0 | -1 | 3 | . | .
CC(=O)c1sc(Nc2cccc(C)c2)nc1C | 2 | -1 | 1 | 2 | 6 | . | .
CC(Cc1ccco1)NC(=O)c1ccc(C(F)(F)F)cc1 (stereo not drawn) | -1 | 1.0* | 2 | 5 | 14* | 16* | 1
CN1CCN(c2ccc(NC(=O)COc3ccccc3)cc2Cl)CC1 | 1 | 1 | 3 | 1 | 15* | 14* | 0
C/C(=N/NC(=O)c1ccco1)c1ccc(NC(=O)c2ccc(F)cc2)cc1 | 2 | -1 | 3 | 2 | 13* | 10 | 0
C/C(=N\NC(=O)c1ccc(Cl)cc1)c1cccs1 | 0 | 1.8* | 4.4* | 4 | 15* | 18* | 1
Nc1ccccc1C#Cc1ccc2[nH]ccc2c1 | 7.2* | 0 | 1 | 3 | 14* | 12* | 0
C/C(=N/NC(=O)c1sc(NS(=O)(=O)c2ccccc2)nc1C)c1ccc(F)cc1 | 0 | -1 | 0 | -2 | 1 | . | .
Cc1[nH]nc(N)c1N=Nc1ccc(Br)cc1 | . | -1 | 1 | 1 | 6 | . | .
Nc1c(Cl)ncnc1N/N=C/c1ccccn1 | . | -1 | -3 | -3 | -4 | . | .
O=C(Nc1ccc(SC(F)F)cc1)c1ccccc1F | 6.2* | 0 | 3.9* | 5 | 16* | 15* | 1
Cc1ccc(C2=N/C(=C\N(C)C)C(=O)O2)cc1 | 1 | -1 | 0 | 0 | 15* | 10 | 0
O=[N+]([O-])c1ccc(NCc2ccc(Cl)cc2)nc1 | -1 | -2 | -1 | -1 | 6 | . | .
SMILES | DAX1 inh-1 | ssDAF-12 act | DAX1 inh-2 | hcDAF12 agonist | hgDAF12 agonist | hgDAF12 conf | LXRb DAF12 ctr
O=C(NC1CCCC1)c1cc(-c2ccc(Cl)c(Cl)c2)on1 | 0 | 0 | 0 | 1 | 4 | . | .
O=[N+]([O-])c1cccc(-c2nc3ccc([N+](=O)[O-])cc3[nH]2)c1 | 1 | -1 | 1 | 1 | 3 | . | .
Cc1cccc(-n2ncc3c(N(C)Cc4ccccc4)ncnc32)c1 | 4 | 0 | 4.0* | 2 | 15* | 14* | 1
Cc1ccc(-c2cn(-c3ccccc3)c(SCC(N)=O)n2)cc1C | 0 | -1 | 2 | 0 | 7 | . | .
O=C(Nc1ccccc1F)c1ccc(CSc2ncccn2)cc1 | 1 | 0 | 3 | 4 | 16* | 15* | 1
CC(C)C1N=C(NC(=O)OCc2ccccc2)NC1=O (stereo not drawn) (tested in a mixture with another compound) | . | -1 | -1 | 1 | 3 | . | .
C[C@@H]1CCN(C2CC2)S(=O)(=O)c2ccc(N3CCC[C@H]3CO)cc2O1 | . | -1 | 0 | -3 | -3 | . | .
O=C(/C=C/c1ccccc1)NCCC1=CCCCC1 | 0 | -1 | 2 | -1 | 14* | 12* | 1
O=C(NCc1ccccc1)c1cc(C2CCCCN2C(=O)c2ccccc2)on1 (stereo not drawn) | . | -1 | -2 | -2 | -1 | . | .
Cc1ccc(C(=O)Nc2nnc(SCC(=O)N3CCCc4ccccc43)s2)cc1 | -2 | 1 | 4.2* | 4 | 14* | 9 | 1
CCCC[C@H](C(=O)N(C)c1ccccc1)[C@@H](O)c1ccc(Cl)cc1 | . | 0 | -1 | -1 | 2 | . | .
Cc1ccc(-c2nc3ccccc3s2)cc1NC(=S)NC(=O)c1ccccc1 | 3 | 1.6* | 2 | 5.7* | 15* | 16* | 1
Cc1cccc(C2c3[nH]c4ccccc4c3CCN2C(=O)c2cc(C(C)C)nc(N)n2)n1 (stereo not drawn) | 0 | -1 | -1 | 4 | 6 | . | .
CCOC(=O)c1sc(Nc2nc3c(F)cccc3s2)cc1C | 0 | 0 | 0 | 5 | 16* | 13* | 0
O=C(Oc1ccc2ccc(O)cc2c1)c1ccccc1Cl | 2 | 0 | 1 | 4 | 14* | 7 | 0
O=c1c2ccccc2oc2ccc(NCCCN3CCOCC3)cc12 | 3 | -1 | 3 | 3 | 13* | 16* | 1
CN(C(=O)/C=C/c1ccccc1)C1CCCCC1 | . | -1 | 1 | 5 | 14* | 17* | 1
Cc1ccccc1Nc1cc(C)c2c(O)cccc2n1 | 0 | -1 | 0 | 1 | 1 | . | .
COc1ccccc1/C=N/Nc1nccnc1Cl | 1 | 0 | 3 | 5.8* | 14* | 10* | 0
COc1ccc(C(=O)NCCSC2CCCCC2)cc1 | 0 | 0 | 2 | 3 | 16* | 11* | 0
Cc1cccc(Nc2nc3c(s2)CCCC3)c1 | 3 | 0 | 3 | 3 | 18* | 16* | 1
O=C(CCc1ccccc1)Nc1ccc(F)cc1F | 2 | 0 | 2 | 0 | 4 | . | .
O=C(OCCOc1ccccc1)c1n[nH]c2ccccc12 | 3 | -1 | 2 | 1 | 15* | 13* | 1
